The record followed here is PubChem BioAssay AID933 (National Center for Advancing Translational Sciences (NCATS), 2007).

Records with an inconclusive call do not appear. Where a call stands in place of a potency, no number is given. Unmarked numbers belong to inactive results. Calls of active or inactive are those of the source. Calls follow the shape of the dose curve; as a rule, active = well fitted activation curve with a large enough effect in the signal ratio, with a control signal flat; inconclusive = small, poorly fitted or top-dose-only effect, or a change in a side signal; inactive = flat fitted curve, though single readings scatter; the % refers to the signal ratio.
Potency is read from the fitted curve at half-maximal effect.

Chain of Thyrotropin receptor (Homo sapiens) (P16473 whole entry, looked up): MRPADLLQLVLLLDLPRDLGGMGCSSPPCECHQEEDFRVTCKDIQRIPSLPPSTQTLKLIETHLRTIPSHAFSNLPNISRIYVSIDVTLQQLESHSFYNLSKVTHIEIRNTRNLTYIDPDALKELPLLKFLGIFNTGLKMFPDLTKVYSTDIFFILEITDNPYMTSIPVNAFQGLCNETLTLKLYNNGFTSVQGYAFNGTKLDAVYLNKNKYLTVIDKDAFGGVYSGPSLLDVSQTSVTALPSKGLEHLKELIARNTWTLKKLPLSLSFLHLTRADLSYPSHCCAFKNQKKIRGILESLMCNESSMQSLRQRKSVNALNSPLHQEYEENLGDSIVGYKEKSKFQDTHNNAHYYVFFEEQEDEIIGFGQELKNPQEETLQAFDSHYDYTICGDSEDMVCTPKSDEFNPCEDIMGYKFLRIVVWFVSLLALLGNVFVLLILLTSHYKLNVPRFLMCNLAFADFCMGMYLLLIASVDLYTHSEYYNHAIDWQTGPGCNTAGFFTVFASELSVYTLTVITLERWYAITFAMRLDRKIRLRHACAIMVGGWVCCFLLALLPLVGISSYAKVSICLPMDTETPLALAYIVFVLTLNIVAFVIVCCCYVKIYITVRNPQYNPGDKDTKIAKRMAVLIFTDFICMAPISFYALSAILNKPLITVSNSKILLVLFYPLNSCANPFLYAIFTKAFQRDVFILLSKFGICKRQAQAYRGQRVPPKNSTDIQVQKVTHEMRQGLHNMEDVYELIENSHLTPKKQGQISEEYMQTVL

The test deals with Thyrotropin receptor (Homo sapiens) (UniProt P16473). Nature of the test: Secondary Concentration-Response Assay for Agonists of the Thyroid Stimulating Hormone Receptor: HTRF Activity Detection.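 As to activation: HEK 293 cells stably expressing human TSHR with RO 20-1724 phosphodiesterase inhibitor.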 To be noted: HEK293-TSHR cells, cAMP HTRF ratio, 30 min; series mostly up to 91.7 µM. Put shortly:
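Orthogonal confirmation in a separate TSHR-transfected HEK 293 line: cells in medium with 10 % FCS and 100 uM RO 20-1724 got compound for 30 min at room temperature. cAMP was measured by HTRF (d2-cAMP/anti-cAMP antibody), 615/660 nm emission.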
Background: Time-resolved FRET reads energy transfer from a long-lived donor to a nearby acceptor.
In the case of `Cc1ccccc1NC(=O)CSc1nnc(-c2ccoc2C)n1CCc1ccccc1`, the activation was -0.0378% [at 0.00035 µM]. Regarding `COc1ccc(C2Nc3ccccc3C(=O)N2c2ccc(F)cc2)cc1COc1ccc(NC(C)=O)cc1` (stereo not given), the Potency entry is “inactive”.

For the compound `COc1ccc(C(=O)N(Cc2ccccc2)Cc2ccc(OC)c(COc3ccc(NC(C)=O)cc3)c2)cc1`, the Potency is 12.6 µM (active). `Cc1nn(C)c(C)c1S(=O)(=O)N(CC(=O)Nc1ccccn1)c1ccc(C(C)C)cc1`: the activation was -0.155% [at 0.00035 µM].

As to `CCCCN1C(=O)c2ccccc2NC1c1ccc(OC)c(COc2ccc(NC(C)=O)cc2)c1` (stereo not given), the Potency is 20 µM (active).

Regarding `O=C(COC(=O)C12CC3CC(CC(C3)C1)C2)NCC1CCCO1` (stereo not given), the Potency result is “inactive”. As to `CCOC(=O)COc1c(OC)cc(Cl)cc1C1Nc2ccccc2C(=O)N1c1ccc(F)cc1` (stereo not given), the Potency entry was “inactive”. Turning to `COc1ccc(CN(Cc2ccccc2)C(=O)c2ccno2)cc1COc1ccc(NC(C)=O)cc1`, the Potency entry is “inactive”. Regarding `O=C(c1ccco1)N(Cc1cccs1)c1ccc(O)cc1`, the Potency result was “inactive”.

In the case of `COc1ccc(C(=O)N(Cc2cccs2)Cc2cccs2)c(O)c1`, the Potency was 15.8 µM (active). Same read-out and setting: for `COc1ccc(C2Nc3ccccc3C(=O)N2Cc2ccccc2C)cc1COc1ccc(NC(C)=O)cc1` (stereo not given) the value was “inactive”. As for `O=C(CN(Cc1ccccc1Cl)C(=O)Cn1nnc(-c2cccs2)n1)NCC1CCCO1` (stereo not given), the activation was 0.671% [at 0.00035 µM]. The same measure, in the same setting: then `COCCNC(=O)C(c1ccc(C)o1)N(C(=O)c1snc(C(N)=O)c1N)c1ccc(C)cc1` (stereo not given), with -0.472% [at 0.00035 µM]. Take `COc1cc(C2Nc3ccccc3C(=O)N2c2ccc3c(c2)OCCO3)ccc1OCC(C)C` (stereo not given): the Potency result is “inactive”. As to `O=C(CSc1nnc(-c2ccccc2)n1Cc1ccco1)Nc1ccc2c(c1)OCCO2`, the activation is -0.544% [at 0.00035 µM]. For `O=C(COC(=O)C12CC3CC(CC(O)(C3)C1)C2)NCc1ccco1`, the Potency entry is “inactive”.

Regarding `COc1cccc(C(c2nnnn2Cc2ccccc2)N2CCN(C(=O)c3ccco3)CC2)c1OC` (stereo not given), the activation is 0.497% [at 0.00035 µM]. For `COc1ccc(CN2C(=O)c3ccccc3NC2c2ccc(OC)c(COc3ccc(NC(C)=O)cc3)c2)cc1` (stereo not given), the Potency is 3.16 µM (active). Regarding `COc1ccc(N2C(=O)c3ccccc3NC2c2ccc(OC)c(COc3ccc(NC(C)=O)cc3)c2)cc1` (stereo not given), the Potency entry was “inactive”. Take `COc1cc(OC)cc(-c2nnc(SCC(=O)N(C(C)C)C(C)C)o2)c1`: the activation was 0.0275% [at 0.00035 µM]. For the compound `COC(=O)c1cc(C(=O)OC)cc(N2C(=O)CC(Sc3nc(C)cc(C)n3)C2=O)c1` (stereo not given), the activation was -0.898% [at 0.00035 µM]. For `COC(=O)COc1ccc(Cl)cc1C1Nc2ccccc2C(=O)N1c1ccc(OC)cc1` (stereo not given), the Potency result is “inactive”. As to `O=C(c1cc(-c2cccs2)on1)N1CCCc2ccccc21`, the activation is 0.238% [at 0.00035 µM]. For the compound `COc1cccc(CN2C(=O)c3ccccc3NC2c2ccc(OC)c(COc3ccc(NC(C)=O)cc3)c2)c1` (stereo not given), the Potency is 6.31 µM (active).

Consider `COc1ccc(C2Nc3ccccc3C(=O)N2c2ccc(C)cc2)cc1Cn1cc([N+](=O)[O-])cn1` (stereo not given), for which the Potency result is “inactive”. On the same count and under the same terms, then `CC(=O)Nc1cccc(OCc2cccc(C3Nc4ccccc4C(=O)N3Cc3ccco3)c2)c1` (stereo not given), with “inactive”. Turning to `CC(c1ccco1)N(C(=O)c1ccc(Cl)s1)c1ccccn1` (stereo not given), the activation is 0.422% [at 0.00035 µM]. Consider `COc1ccc(C2Nc3ccccc3C(=O)N2c2ccccc2)cc1COc1ccccn1` (stereo not given), for which the Potency result was “inactive”. `COc1ccc(N2C(=O)c3ccccc3NC2c2ccc(OC)c(CSc3ccccn3)c2)cc1` (stereo not given): the Potency entry was “inactive”. As to `O=C(c1ccccc1O)N(Cc1ccccc1)Cc1cccs1`, the Potency result was “inactive”. The same measure, in the same setting: for `COc1ccc(C2Nc3ccccc3C(=O)N2C2CCCC2)cc1COc1ccc(NC(C)=O)cc1` (stereo not given) the value was “inactive”; for `COc1ccc(CN(Cc2ccccc2)C(=O)c2ccccc2N)cc1COc1ccc(NC(C)=O)cc1`, 25.1 µM (active); for `CCN(CC)CCN1C(=O)c2ccccc2NC1c1cc(OC)c(OC)c(OC)c1` (stereo not given), “inactive”. On the same count and under the same terms, for `COc1ccc(C2Nc3ccccc3C(=O)N2c2ccc(C)cc2)cc1Cn1nc(C)c([N+](=O)[O-])c1C` (stereo not given) the value was “inactive”. With `CN1C(=O)N(C)C2(c3ccccc3)Nn3c(s/c(=C/c4ccco4)c3=O)=NC12c1ccccc1` (stereo not given), the activation was 0.345% [at 0.00035 µM].
